# Experimental data as given in the supplement of paper PMC6555819.
# Legend:
# Test in all cases: PBM binding z-score (relative to random genomic background probes); higher = stronger binding; sequences stand for … in GC…GCGATTGACAGCGTAGAATGAAGG
# [1] = test system: FXR:RXRa (NR concentration 270 nM, RXRa partner concentration 90 nM)
# Outline: (§1)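 Random background probes are the reference for binding z-scores. These scores derive from regression-normalized fluorescence on custom Agilent 4×180K protein-binding microarrays incubated 1 h with ligand-free nuclear receptor dimers. Binding was detected with antibodies against each partner (one per run).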
# [2] = test system: LXRa:RXRa (NR concentration 270 nM, RXRa partner concentration 90 nM)
# Outline: as §1
# [3] = test system: LXRa homodimer (NR concentration 270 nM)
# Outline: as §1
# [4] = test system: LXRb:RXRa (NR concentration 270 nM, RXRa partner concentration 90 nM)
# Outline: as §1
# [5] = test system: LXRb homodimer (NR concentration 270 nM)
# Outline: as §1
# [6] = test system: PPARa:RXRa (NR concentration 270 nM, RXRa partner concentration 90 nM)
# Outline: as §1
# [7] = test system: PPARg:RXRa (NR concentration 180 nM, RXRa partner concentration 90 nM)
# Outline: as §1
# [8] = test system: PPARg:RXRa 270nM:90nM, anti-RXR (NR concentration 270 nM, RXRa partner concentration 90 nM)
# Outline: as §1
# [9] = test system: PPARg:RXRa 30nM:10nM, anti-RXR (NR concentration 30 nM, RXRa partner concentration 10 nM)
# Outline: as §1
# [10] = test system: PPARg:RXRa 90nM:30nM, anti-RXR (NR concentration 90 nM, RXRa partner concentration 30 nM)
# Outline: as §1
# [11] = test system: PPARg:RXRa DBDmut IVT, anti-RXR (DBD mutation: RXRa K156A/R161A, NR concentration 270 nM, RXRa partner concentration 90 nM)
# Outline: as §1
# [12] = test system: PPARg:RXRa IVT, anti-PPARg (NR concentration 270 nM, RXRa partner concentration 90 nM)
# Outline: as §1
# [13] = test system: PPARg DBDmut:RXRa IVT, anti-PPARg (DBD mutation: PPARg1 K132A/R137A, NR concentration 270 nM, RXRa partner concentration 90 nM)
# Outline: as §1
# [14] = test system: PPARg DBDmut IVT, anti-PPARg (DBD mutation: PPARg1 K132A/R137A, NR concentration 270 nM)
# Outline: as §1
# [15] = test system: PPARg homodimer (NR concentration 180 nM)
# Outline: as §1
# [16] = test system: PXR:RXRa (NR concentration 270 nM, RXRa partner concentration 90 nM)
# Outline: as §1
# [17] = test system: PXR homodimer (NR concentration 270 nM)
# Outline: as §1
# [18] = test system: RARa:RXR (NR concentration 270 nM, RXRa partner concentration 90 nM)
# Outline: as §1
# [19] = test system: RARa homodimer (NR concentration 270 nM)
# Outline: as §1
# [20] = test system: RARb:RXRa (NR concentration 270 nM, RXRa partner concentration 90 nM)
# Outline: as §1
Sequence,PBM binding z-score [1],PBM binding z-score [2],PBM binding z-score [3],PBM binding z-score [4],PBM binding z-score [5],PBM binding z-score [6],PBM binding z-score [7],PBM binding z-score [8],PBM binding z-score [9],PBM binding z-score [10],PBM binding z-score [11],PBM binding z-score [12],PBM binding z-score [13],PBM binding z-score [14],PBM binding z-score [15],PBM binding z-score [16],PBM binding z-score [17],PBM binding z-score [18],PBM binding z-score [19],PBM binding z-score [20]
ACTATTAGTTGAGACGAGGGCCACCGATAGGTTG,-0.105,-0.102,-0.224,-0.593,0.0596,-0.508,0.594,-0.159,0.0911,-0.12,-0.292,0.0879,0.833,0.398,-0.375,-0.504,-0.253,-0.185,0.235,0.235
TTAACAAGGTGAAGGTCGTTGATCCCTCTGTAGA,2.23,1.78,-0.258,1.35,-0.562,2.91,2.42,3.09,1.5,2.65,2.79,3.4,0.419,0.266,0.4,1.35,0.014,1.82,-0.625,2.03
TTACCAAGGTGAGCTGAAGTCGTTGATCCAACTC,-0.293,-0.529,-0.801,-0.542,-1.23,0.187,-0.231,0.143,-0.185,0.0287,0.859,1.48,-0.768,-0.947,-0.94,-0.181,-0.685,-0.105,-0.713,0.929
GCTAGTTGGTCAGTAAAAGGCCACACACCGGTCG,-0.0469,-0.0882,-0.17,-0.23,-0.629,0.0643,0.521,0.122,-0.368,0.378,-0.0753,0.216,-0.775,-1.15,0.58,-0.0291,-0.108,0.345,-0.305,1.42
CCTTACGGGTCACGAGGTGATAGCACGACGAGCG,6.73,4.27,-0.242,3.42,-0.279,5.82,7.42,6.5,3.14,5.75,3.97,5.24,1.17,1.06,3.17,3.69,-0.0631,5.02,0.649,4.27
TATAGAGGGTCAAAGGCCAGAGTACGAATGTCGA,6.65,4.84,0.902,3.76,1.49,5.82,8.05,6.87,5.22,7.09,2.58,4.43,0.901,0.741,2.2,3.62,0.282,5.1,1.12,4.11
GGAACGAGGGCATACGAGTTGATAGCATGGCGAT,1.33,0.61,-0.418,-0.0696,-0.795,1.25,1.28,0.666,0.135,0.26,2.9,1.74,0.174,-0.54,0.0813,3.18,0.351,0.371,-0.394,1.7
CAAACTAGGTCACGAAAGGTCACAGTCGAATGAC,6.73,7.6,5.88,6.82,1.64,6.62,10.1,8.34,6.6,8.57,8.61,9.14,2.02,1.37,4.6,6.61,1.31,7.03,2.46,5.7
ATATGTAGGTTAAATCCGGGTCATTCAGGCTATG,2.83,5.17,3.32,3.47,1.09,4.96,5.84,5.44,2.91,4.84,7.28,7.3,2.58,2.7,2.38,4.32,1.9,4.3,0.415,2.51
TCTTGTAGATCCAAGGTTAAGAAAGCCGAAGCCT,0.319,0.55,-0.254,0.993,-0.378,1.65,1.15,3.41,3.23,3.55,1.7,0.596,0.181,0.325,0.227,0.966,0.261,1.18,-0.206,0.88
ACTTGCGGGTCAACGAGGTTATAGCACGCGTATA,6.24,4.45,0.548,4.2,0.327,5.46,5.47,5.43,2.04,4.42,5.15,4.85,1.36,0.482,2.04,4.86,3.57,5.03,1.02,3.83
ACAGACAGGTGGGTGAAGGTAACTCAGCTGGACG,0.0751,-0.222,-0.335,-0.235,-0.295,0.238,0.861,0.585,-0.13,0.177,0.962,1.16,0.32,-0.724,0.276,-0.217,0.171,0.0103,-0.0597,0.155
AGTATGAGGTTATTAAGATCAGGGAATTGCGGTC,1.55,1.75,0.568,1.52,0.578,2.12,0.776,1.12,0.453,0.816,0.549,1.51,1.49,0.314,1.11,1.5,0.942,1.55,1.05,1.4
AGAATGAGGTTAAGATCAGGGGAACAGAATACAT,2.39,1.58,0.0516,1.98,0.284,3.55,2.33,2.48,0.75,1.88,3.34,2.63,1.57,0.78,1.05,1.43,0.765,2.02,0.798,1.95
ACCTCTAGGTAAAGTTCAGTGAAAGATCGATAGA,0.698,1.23,0.94,0.893,0.102,1.58,1.08,2.32,0.584,1.63,1.91,1.47,-0.268,0.284,0.684,1.61,1.03,0.806,0.172,2.41
CGTCCAAGGTCAGCAGGTCAGCGAAAGCGACGTG,6.11,4.35,0.407,3.19,-0.541,4.9,4.79,4.99,1.45,3.69,3.38,3.9,-0.473,-0.272,3.39,4.07,0.421,5.3,1.49,5.43
ACTACAGGGTCATCGTAGGCCAGAGTACGCACAG,6.89,5.5,0.216,4.08,0.987,5.89,5.88,5.25,2.32,3.77,1.66,3.47,2.18,1.55,1.49,4.76,0.458,4.67,0.217,4.45
TAGCCTAGGTCATGCGGGCCCGTATAGTGTCGGC,3.96,3.12,0.169,1.59,0.214,3.37,1.74,2.29,0.0314,1.22,1.87,3.05,-0.348,0.0155,0.405,1.07,-0.531,2,-0.428,3.62
CCTACAGGGCCAAAAAGGTCATTGATGCCGATAA,4.22,4.32,2.83,4.2,0.284,4.61,1.51,2.74,0.52,1.49,-0.0995,0.938,-1.38,-1.06,2.94,5.28,4.66,5.28,1.42,4.26
CATCCAAGGTCATAGGAGGTCAGTGAAGACAGAT,7.76,7.88,6.67,6.38,1.99,6.12,6.25,6.07,3.14,4.93,3.6,4.75,3.02,2.08,5.33,6.96,4.63,6.4,3.27,5.38
ACTATTAGTTGACTTAGGGCTACCGATACGACGC,0.0661,-0.121,-0.0225,-0.352,0.601,-0.131,0.862,-0.0974,0.182,-0.112,-0.203,0.114,1.14,0.816,0.416,-0.151,-0.109,0.146,0.74,0.27
CAAACTAGGTCAAGAGGTCAAAGACCGCTTCCCG,7,6.25,5.13,5.46,1.47,6.65,10.1,8.53,7.38,8.62,8.33,8.34,1.4,0.266,5.54,5.94,1.78,7.58,1.89,5.61
GCTCGTAGATCAAGGTTAAGAAAGACTAAGCTAA,-0.496,0.698,-0.704,0.341,-1.05,1.03,-0.16,0.485,-0.162,0.0383,-0.49,-0.249,-1.42,-0.839,-1.01,0.125,-0.272,0.412,-0.428,0.601
CGTCCAAGGTCAAGGTCTGTGAAAGAGACTCGAA,7.12,4.99,0.422,3.92,0.346,5.39,4.93,5.76,1.41,3.96,3.42,3.88,2.1,0.39,4.29,3.72,0.462,4.54,1.7,5.24
CCTAACAGGCCAGGGTCACTCAAGCATTTCGCTT,2.05,1.86,-0.195,2.38,-0.349,3.2,0.798,1.41,-0.181,0.356,0.296,0.882,-0.338,-0.618,1.4,2.58,-0.222,3.26,0.384,2.85
CCTACTGGGCCAAAGGTCATTAATTCCAATGCTC,4.33,4.53,3.47,4.65,0.938,6.19,12.5,10.3,12.4,12.4,5.16,6.79,0.543,0.388,4.75,5.26,2.61,5.93,2.26,4.25
TCAGAAAGGTGAAGGTAACTCAGGTACGCAGTCG,1.82,2.61,0.105,1.67,-0.156,2.97,1.75,3.44,4.63,4.04,4.06,2.93,0.125,0.136,0.958,1.12,0.164,1.88,0.504,3.25
CCAGACAGGTGAAAGGTAACTCAATCTGGTACGC,0.545,0.735,-0.0709,1.09,-0.161,3.43,5.5,6.13,3.94,5.99,2.13,2.83,-0.064,-0.205,1.32,1.09,0.164,2.31,0.578,1.11
CGAACTAGGTCATCCAGGACAGTGAGTACATTGA,4.32,2.81,0.741,1.9,0.24,4.49,7.45,6.5,3.99,5.85,8.47,8.31,2.59,1.36,2.5,2.8,8.11,2.46,0.186,3.92
